Inconclusive results are not listed. The source made the active and inactive calls. The call rests on the fitted dose curve; in most records, active means well fitted inhibition curve with a large enough effect; inconclusive means small, poorly fitted or top-dose-only effect; inactive means flat fitted curve, though single readings scatter.
Assays:
Assay in all cases: qHTS profiling for inhibitors of Plasmodium falciparum proliferation (AID 504749); further: nearly all actives have a fitted effect of over 60% in size
Conditions in all cases: P. falciparum in erythrocytes, SYBR Green DNA, 72 h; series mostly up to 28.7 µM
CP250 = tested on: CP250
Procedure, shortened: (§1)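 P. falciparum-infected erythrocytes (0.3% parasitemia, 2.5% hematocrit) incubated with compound 72 h at 37 C, 5% CO2. Parasite DNA detected by SYBR Green after lysis, overnight at room temperature; normalised to 0.29 uM artemisinin and DMSO.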

CP252 = tested on: CP252
Procedure, shortened: as §1

CP256 = tested on: CP256
Procedure, shortened: as §1

CP260 = tested on: CP260
Procedure, shortened: as §1

CP265 = tested on: CP265
Procedure, shortened: as §1

CP266 = tested on: CP266
Procedure, shortened: as §1

CP268 = tested on: CP268
Procedure, shortened: as §1

CP269 = tested on: CP269
Procedure, shortened: as §1

CP286 = tested on: CP286
Procedure, shortened: as §1

CP262 = tested on: CP262
Procedure, shortened: as §1

Measured: Potency
Potency means the concentration at half of the fitted maximal effect.

Cc1scc2c1N(C(=O)CN1CCN(C)CC1)c1ccccc1NC2=O
not listed: CP262
inactive: all other assays above

Nc1c2c(nc3ccccc13)CCCC2O (stereo not given)
inactive: all assays above

CCN(CC)CCCN(c1ccccc1)C1Cc2ccccc2C1
active: CP250 7.94 µM | CP252 10 µM | CP256 4.47 µM | CP260 2.82 µM | CP265 3.98 µM | CP266 8.49 µM | CP268 7.57 µM | CP269 10.7 µM | CP286 5.01 µM

CC(C)(Oc1ccc(CCNC(=O)c2ccc(Cl)cc2)cc1)C(=O)O
inactive: all assays above

CN(C(=O)CCCOc1ccc2[nH]c(=O)ccc2c1)C1CCCCC1
not listed: CP266
inactive: all other assays above

CN(C)C(=O)Oc1cccc([N+](C)(C)C)c1
inactive: all assays above

CCN(Cc1ccncc1)C(=O)C(CO)c1ccccc1 (stereo not given)
inactive: all assays above

CCN(CC)CCNC(=O)c1cc(S(C)(=O)=O)ccc1OC
not listed: CP266 | CP268 | CP269
inactive: all other assays above

CCCN(CCC)CCc1cccc2c1CC(=O)N2
inactive: all assays above

CN(C)C(=O)Oc1ccc[n+](C)c1
inactive: all assays above

Cc1nc2c([nH]1)c(=O)n(C)c(=O)n2Cc1ccco1
inactive: all assays above

CC(=O)[C@@]1(O)CC[C@H]2[C@@H]3CCC4=CC(=O)CC[C@]4(C)[C@H]3CC[C@@]21C
inactive: all assays above

CCCCCN(CCCCC)C(=O)C(CCC(=O)O)NC(=O)c1ccc(Cl)c(Cl)c1 (stereo not given)
inactive: all assays above

NC(Cc1ccc(Cl)cc1)C(=O)O (stereo not given)
inactive: all assays above

Cc1ccc(=O)n(-c2ccccc2)c1
not listed: CP266
inactive: all other assays above

NC/C=C/C(=O)O
inactive: all assays above

CCN(CC)CCNC(=O)c1ccc(NC(C)=O)cc1
not listed: CP266
inactive: all other assays above

CN(C)CCCN1c2ccccc2Sc2ccc(C(F)(F)F)cc21
not listed: CP260 | CP286
inactive: all other assays above

Cc1ccc(S(=O)(=O)NC(=O)NN2CCCCCC2)cc1
not listed: CP262
inactive: all other assays above

NS(=O)(=O)c1cc2c(cc1Cl)NC(C1CC3C=CC1C3)NS2(=O)=O (stereo not given)
inactive: all assays above

CCCCNc1ccc(C(=O)OCCN(C)C)cc1
not listed: CP266
inactive: all other assays above

CCN1CCc2nc(N)oc2CC1
not listed: CP268
inactive: all other assays above

CN1CCN(CC(=O)N2c3ccccc3C(=O)Nc3cccnc32)CC1
not listed: CP266
inactive: all other assays above

CC(=O)[C@]1(O)Cc2c(O)c3c(c(O)c2[C@@H](O[C@H]2C[C@H](N)[C@H](O)[C@H](C)O2)C1)C(=O)c1ccccc1C3=O
active: CP250 6.31 µM | CP252 7.94 µM | CP256 10 µM | CP260 2 µM | CP262 12 µM | CP266 8.49 µM | CP268 9.53 µM | CP269 10.7 µM | CP286 1.41 µM

NC(=O)c1cn(Cc2c(F)cccc2F)nn1
inactive: all assays above

O=C(O)CN(CCN(CC(=O)O)CC(=O)O)CCN(CC(=O)O)CC(=O)O
active: CP256 11.2 µM
not listed: CP265 | CP268 | CP262
inactive: all other assays above

C[N+](C)(C)CCOC(N)=O
inactive: all assays above

CC(N=C(NC#N)Nc1ccncc1)C(C)(C)C (stereo not given)
not listed: CP262
inactive: all other assays above

CN(C)CCOC(=O)COc1ccc(Cl)cc1
not listed: CP266
inactive: all other assays above

O=C1NCN(c2ccccc2)C12CCN(CCCC(c1ccc(F)cc1)c1ccc(F)cc1)CC2
inactive: CP262
active: CP250 10 µM | CP252 7.08 µM | CP256 5.01 µM | CP260 10 µM | CP265 5.62 µM | CP268 8.49 µM | CP286 7.08 µM

CC(C(=O)O)c1ccc(CC2CCCC2=O)cc1 (stereo not given)
inactive: all assays above

Nc1ncn([C@@H]2O[C@H](CO)[C@@H](O)[C@H]2O)c(=O)n1
inactive: all assays above

CCCCOCCOCCOCc1cc2c(cc1CCC)OCO2
not listed: CP266
inactive: all other assays above

CN(C)C/C=C(/c1ccc(Br)cc1)c1cccnc1
inactive: all assays above

CC(C)COCC(CN(Cc1ccccc1)c1ccccc1)N1CCCC1 (stereo not given)
inactive: CP250 | CP252 | CP256 | CP262 | CP265 | CP266

OCCN1CCN(CC/C=C2/c3ccccc3Sc3ccc(C(F)(F)F)cc32)CC1
active: CP250 12.6 µM | CP252 7.94 µM | CP256 3.98 µM | CP260 12.6 µM | CP262 6.01 µM | CP268 13.5 µM | CP269 4.78 µM | CP286 8.91 µM

CCN1CCC[C@H]1CNC(=O)c1c(O)c(Cl)cc(Cl)c1OC
inactive: all assays above

COc1ccc([C@@H]2Sc3ccccc3N(CCN(C)C)C(=O)[C@@H]2OC(C)=O)cc1
inactive: all assays above

NC(N)=NC(=O)Cc1c(Cl)cccc1Cl
active: CP250 7.08 µM | CP256 12.6 µM | CP260 10 µM | CP262 4.26 µM
inactive: CP266 | CP268

CN1C[C@H](C(=O)N[C@]2(C)O[C@@]3(O)[C@@H]4CCCN4C(=O)[C@H](Cc4ccccc4)N3C2=O)C[C@@H]2c3cccc4[nH]cc(c34)C[C@H]21
active: CP268 15.1 µM | CP269 8.49 µM

O=C(CCCN1CCC(O)(c2cccc(C(F)(F)F)c2)CC1)c1ccc(F)cc1
active: CP250 10 µM | CP260 11.2 µM | CP262 10.7 µM | CP265 10 µM | CP286 10 µM

CCCC(C(=O)OCCN(CC)CC)(c1ccccc1)c1ccccc1
active: CP265 10 µM | CP269 12 µM | CP286 12.6 µM

CC(C)(C)c1ccc(C(=O)CCCN2CCC(OC(c3ccccc3)c3ccccc3)CC2)cc1
active: CP252 10 µM | CP260 10 µM | CP269 7.57 µM | CP286 8.91 µM

CCn1cc(C(=O)O)c(=O)c2cc3c(cc21)OCO3
not listed: CP260
inactive: all other assays above

CCc1cccc(N(C)C(N)=Nc2cccc3ccccc23)c1
active: CP286 8.91 µM
inactive: CP262

CC(C)NNC(=O)c1ccncc1
not listed: CP252 | CP256
inactive: all other assays above

COCCOC(=O)C1=C(C)NC(C)=C(C(=O)OC(C)C)C1c1cccc([N+](=O)[O-])c1 (stereo not given)
inactive: CP250 | CP256 | CP262 | CP266

CN(C)CC/C=C1\c2ccccc2COc2ccccc21
active: CP265 11.2 µM
inactive: CP250 | CP256 | CP262 | CP266

CC1=C(C)C(=O)C(CCCCC#CCCCC#CCO)=C(C)C1=O
active: CP265 10 µM | CP286 11.2 µM

Cc1ccc(Cl)c(Nc2ccccc2C(=O)O)c1Cl
not listed: CP260
inactive: all other assays above

C=CCc1ccccc1OCC(O)CNC(C)C (stereo not given)
inactive: CP250 | CP262 | CP266

CC1=NS(=O)(=O)c2cc(Cl)ccc2N1
not listed: CP250 | CP252 | CP256
inactive: all other assays above

CNCCC(Oc1ccccc1OC)c1ccccc1 (stereo not given)
inactive: CP250 | CP262 | CP266

CN(C)CCN(Cc1cccs1)c1ccccn1
active: CP265 10 µM
inactive: CP262

CCCN1C[C@H](CSC)C[C@@H]2c3cccc4[nH]cc(c34)C[C@H]21
inactive: CP250 | CP262 | CP266 | CP269
active: CP256 8.91 µM

CCN(CC)CCOCCOC(=O)C1(c2ccccc2)CCCC1
inactive: CP252 | CP262 | CP266
active: CP256 11.2 µM | CP260 11.2 µM | CP265 3.98 µM | CP268 15.1 µM | CP269 13.5 µM | CP286 12.6 µM

CCCCNc1c(C(=O)OCC)c(C)nc2c1cnn2CC
not listed: CP260
inactive: all other assays above

c1cc(CN2CCCCC2)cc(OCCCNc2nc3ccccc3s2)c1
inactive: CP262

NC(N)=N/N=C/c1c(Cl)cccc1Cl
active: CP262 13.5 µM | CP286 11.2 µM

COC(=O)[C@H]1[C@H]2C[C@@H]3c4[nH]c5cc(OC)ccc5c4CCN3C[C@H]2C[C@@H](OC(=O)c2cc(OC)c(OC)c(OC)c2)[C@@H]1OC
active: CP252 11.2 µM | CP260 11.2 µM | CP268 15.1 µM | CP269 9.53 µM | CP286 11.2 µM

CCC(=O)c1ccc2c(c1)N(CCCN(C)C)c1ccccc1S2
active: CP260 11.2 µM
inactive: CP250 | CP262 | CP266

COc1cc(C(=O)OCCCN2CCCN(CCCOC(=O)c3cc(OC)c(OC)c(OC)c3)CC2)cc(OC)c1OC
active: CP250 10 µM | CP260 10 µM | CP265 11.2 µM | CP269 7.57 µM | CP286 10 µM

C[C@]12CCC(=O)C=C1CC[C@@H]1[C@@H]2CC[C@@]2(C)[C@H]1CC[C@]2(O)C(=O)CO
not listed: CP250
inactive: all other assays above

CCOC(=O)c1cnc2c(cnn2CC)c1NN=C(C)C
not listed: CP260 | CP268 | CP286
inactive: all other assays above

CC(C)[N+](C)(CCOC(=O)C1c2ccccc2Oc2ccccc21)C(C)C
inactive: CP266

CN(C)CC[C@@H](c1ccc(Br)cc1)c1ccccn1
inactive: CP250 | CP260 | CP262 | CP266 | CP286

COC(=O)[C@@H](N)Cc1ccc(O)c(O)c1
not listed: CP250 | CP269 | CP262
inactive: all other assays above

CCOC(=O)C1=C(C)NC(C)=C(C(=O)OC)C1c1cccc([N+](=O)[O-])c1 (stereo not given)
inactive: CP266
active: CP252 11.2 µM

CCCCCCCC/C=C\CCCCCCCC(=O)NCc1ccc(O)c(OC)c1
inactive: CP262 | CP266 | CP268 | CP269
active: CP256 11.2 µM | CP265 10 µM

CCn1ccnc1CC1COc2ccccc2O1 (stereo not given)
not listed: CP260
inactive: all other assays above

OC(CCN1CCCCC1)(c1ccccc1)C1CCCCC1 (stereo not given)
not listed: CP260 | CP265
inactive: all other assays above

CN(C)CCCN1c2ccccc2Sc2ccccc21
active: CP265 2.82 µM
inactive: CP262 | CP266

C#CCN(C)CCCOc1ccc(Cl)cc1Cl
not listed: CP250
inactive: all other assays above

Cc1nc2sccn2c(=O)c1CCN1CCC(=C(c2ccc(F)cc2)c2ccc(F)cc2)CC1
inactive: CP256 | CP266 | CP268

C[n+]1cc2c3c(ccc2c2ccc4cc5c(cc4c21)OCO5)OCO3
inactive: CP250 | CP266 | CP268 | CP269 | CP286

Brc1c(NC2=NCCN2)ccc2nccnc12
not listed: CP260 | CP265
inactive: all other assays above

COc1ccc(CCN(C)CCCC(C#N)(c2cc(OC)c(OC)c(OC)c2)C(C)C)cc1OC (stereo not given)
inactive: CP250 | CP265 | CP266

— PubChem BioAssay (NCATS)
